Measurements reported in PubChem BioAssay (EPA / NIEHS).
The source made the active and inactive calls. Rule for the calls: active = hit-call score of the fitted dose curve at least 0.9, where 1 is the maximum; inactive = score below 0.9.

Experiments:
Settings in all cases: mRNA level, 48 h; actives raise or lower the signal
[1] = read-out: Bcl-2 (BAD) gene, BAD (gene 572); assay: LTEA_HepaRG_BAD: Life Technologies and Expression Analysis (LTEA) Assay for Bcl-2 (BAD) gene using HepaRG (AID 2283469)
Outline: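 Differentiated HepaRG cells were exposed in duplicate in 0.5% DMSO for 48 h to eight-point half-log concentrations up to 100 uM. BAD mRNA was measured by Fluidigm TaqMan qRT-PCR, normalized to ACTB, GAPDH and POLR2A, and fitted bidirectionally against DMSO.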

[2] = read-out: Bcl-2 (BAX) gene, BAX (gene 581); assay: LTEA_HepaRG_BAX: Life Technologies and Expression Analysis (LTEA) Assay for Bcl-2 (BAX) gene using HepaRG (AID 2283470)
Outline: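 HepaRG (human liver), 48 h exposure, duplicate wells. 8-pt curve, half-log from 100 uM, 0.5% DMSO. BAX transcript by TaqMan qRT-PCR; ACTB/GAPDH/POLR2A normalization; gain or loss vs DMSO baseline.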

[3] = read-out: adenosine kinase (ADK) gene, ADK (gene 132); assay: LTEA_HepaRG_ADK: Life Technologies and Expression Analysis (LTEA) Assay for adenosine kinase (ADK) gene using HepaRG (AID 2283471)
Outline: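 Following 48 h exposure of HepaRG cells in 0.5% DMSO (top concentration 100 uM, duplicate wells), ADK mRNA induction or suppression was measured by qRT-PCR, normalised to ACTB/GAPDH/POLR2A, and fitted bidirectionally relative to vehicle.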

[4] = read-out: Alpha-fetoprotein (AFP) gene, AFP (gene 174); assay: LTEA_HepaRG_AFP: Life Technologies and Expression Analysis (LTEA) Assay for Alpha-fetoprotein (AFP) gene using HepaRG (AID 2283472)
Outline: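 HepaRG, single lot; 48 h post-plating -> serum-free induction medium; cpd 8-pt, 100 uM top, half-log, 0.5% DMSO, duplicate, 48 h. RNA -> qRT-PCR AFP, norm ACTB/GAPDH/POLR2A. Bidirectional fit vs DMSO.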

[5] = read-out: Apolipoprotein A-V (APOA5) gene, APOA5 (gene 116519); assay: LTEA_HepaRG_APOA5: Life Technologies and Expression Analysis (LTEA) Assay for Apolipoprotein A-V (APOA5) gene using HepaRG (AID 2283474)
Outline: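 Human liver HepaRG cells are treated 48 h with test chemicals (100 uM top, half-log dilutions, 0.5% DMSO). APOA5 mRNA induction or loss is measured by qRT-PCR relative to vehicle.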

[6] = read-out: Apoptosis regulator Bcl-2 (Homo sapiens) (UniProt P10415); assay: LTEA_HepaRG_BCL2: Life Technologies and Expression Analysis (LTEA) Assay for Bcl-2 gene using HepaRG (AID 2283475)
Outline: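 HepaRG, plated 48 h then switched to serum-free induction medium; dosed 48 h, 8 conc. (max 100 uM, half-log steps), duplicate, 0.5% DMSO. Lysis in RLT, RNA isolated, TaqMan qRT-PCR for BCL2; ACTB/GAPDH/POLR2A normalisation; bidirectional fit vs DMSO.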

[7] = read-out: Bcl-2 (BID) gene, BID (gene 637); assay: LTEA_HepaRG_BID: Life Technologies and Expression Analysis (LTEA) Assay for Bcl-2 (BID) gene using HepaRG (AID 2283476)
Outline: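 Transcript levels of BID, measured by qRT-PCR and normalized to three housekeeping genes, were fitted bidirectionally against DMSO controls. Cells were HepaRG, dosed 48 h at up to 100 uM.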

[8] = read-out: Caspase-3 (Homo sapiens) (UniProt P42574); assay: LTEA_HepaRG_CASP3: Life Technologies and Expression Analysis (LTEA) Assay for cysteine-aspartic acid protease (CASP3) using HepaRG (AID 2283477)
Outline: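 In HepaRG liver cells dosed for 48 h at up to 100 uM (eight-point, duplicate), CASP3 expression changes are scored by qRT-PCR. Activity is fitted in both directions with 0.5% DMSO as baseline.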

[9] = read-out: Cytochrome P450 (CYP1A2), CYP1A2 (gene 1544); assay: LTEA_HepaRG_CYP1A2: Life Technologies and Expression Analysis (LTEA) Assay for Cytochrome P450 (CYP1A2) using HepaRG (AID 2283479)
Outline: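 Assesses CYP1A2 mRNA in human HepaRG liver cells after 48 h chemical exposure at up to 100 uM. Values come from qRT-PCR with bidirectional curve fitting relative to DMSO.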

[10] = read-out: cysteine-aspartic acid protease (CASP8), CASP8 (gene 841); assay: LTEA_HepaRG_CASP8: Life Technologies and Expression Analysis (LTEA) Assay for cysteine-aspartic acid protease (CASP8) using HepaRG (AID 2283480)
Outline: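 Differentiated HepaRG cells in serum-free induction medium, 48 h exposure, eight-point half-log series from 100 uM in 0.5% DMSO, duplicates. CASP8 mRNA by qRT-PCR, normalized to ACTB, GAPDH, POLR2A; bidirectional fit versus DMSO.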

[11] = read-out: Cytochrome P450 (CYP2B6), CYP2B6 (gene 1555); assay: LTEA_HepaRG_CYP2B6: Life Technologies and Expression Analysis (LTEA) Assay for Cytochrome P450 (CYP2B6) using HepaRG (AID 2283481)
Outline: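 Using 48 h treatment of HepaRG cells in serum-free induction medium, concentrations spanned half-log steps from 100 uM in 0.5% DMSO vehicle. CYP2B6 mRNA induction or loss is scored by qRT-PCR against DMSO.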

[12] = read-out: Cytochrome P450 2C19 (Homo sapiens) (UniProt P33261); assay: LTEA_HepaRG_CYP2C19: Life Technologies and Expression Analysis (LTEA) Assay for CYP2C19 using HepaRG (AID 2283482)
Outline: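 Human HepaRG liver cells received test chemicals for 48 h (highest 100 uM, half-log dilutions in 0.5% DMSO). CYP2C19 mRNA induction or loss is read by multiplexed qRT-PCR and fitted in both directions versus vehicle.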

[13] = read-out: CYP2C8 (gene 1558); assay: LTEA_HepaRG_CYP2C8: Life Technologies and Expression Analysis (LTEA) Assay for CYP2C8 using HepaRG (AID 2283483)
Outline: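 Differentiated HepaRG cells in serum-free induction medium exposed 48 h in duplicate to 8 half-log concentrations from 100 uM in 0.5% DMSO. CYP2C8 mRNA by qRT-PCR normalized to ACTB, GAPDH, POLR2A; bidirectional fit versus DMSO.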

[14] = read-out: CYP2C9 (gene 1559); assay: LTEA_HepaRG_CYP2C9: Life Technologies and Expression Analysis (LTEA) Assay for CYP2C9 using HepaRG (AID 2283484)
Outline: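 Differentiated human HepaRG cells in serum-free induction medium were exposed 48 h to chemicals in 8-point half-log series from 100 uM (0.5% DMSO), in duplicate. CYP2C9 mRNA was measured by qRT-PCR, normalized to ACTB/GAPDH/POLR2A, with bidirectional fitting versus DMSO.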

[15] = read-out: CYP2E1 (gene 1571); assay: LTEA_HepaRG_CYP2E1: Life Technologies and Expression Analysis (LTEA) Assay for CYP2E1 using HepaRG (AID 2283485)
Outline: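 Human liver line HepaRG, plated 48 h, then serum-free induction medium + chemical x 48 h; 8-pt CRC from 100 uM, half-log, 0.5% DMSO, n=2. Readout: CYP2E1 mRNA qRT-PCR vs ACTB/GAPDH/POLR2A; bidirectional fit vs DMSO.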

[16] = read-out: CYP4A11 (gene 1579); assay: LTEA_HepaRG_CYP4A11: Life Technologies and Expression Analysis (LTEA) Assay for CYP4A11 using HepaRG (AID 2283486)
Outline: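 Readout is CYP4A11 mRNA induction or suppression (qRT-PCR, ACTB/GAPDH/POLR2A normalization) in human HepaRG cells after 48 h chemical treatment, concentrations to 100 uM in 0.5% DMSO, fitted bidirectionally against vehicle.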

[17] = read-out: Cytochrome P450 3A4 (Homo sapiens) (UniProt P08684); assay: LTEA_HepaRG_CYP3A4: Life Technologies and Expression Analysis (LTEA) Assay for CYP3A4 using HepaRG (AID 2283487)
Outline: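 In a human hepatic line (HepaRG), duplicate wells were treated 48 h with up to 100 uM chemical in half-log dilutions. Endpoint: CYP3A4 mRNA induction or loss relative to 0.5% DMSO vehicle, by qRT-PCR.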

[18] = read-out: DNA damage-inducible transcript 3 (DDIT3), DDIT3 (gene 1649); assay: LTEA_HepaRG_DDIT3: Life Technologies and Expression Analysis (LTEA) Assay for DNA damage-inducible transcript 3 (DDIT3) using HepaRG (AID 2283488)
Outline: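 HepaRG plated 48 h, switched to serum-free induction medium, dosed 48 h (100 uM top, half-log, 8 pts, 0.5% DMSO, n=2); RNA isolated; DDIT3 by qRT-PCR; bidirectional curve fit vs DMSO.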

Measured: AC50

Cytochrome P450 2C19 (Homo sapiens), sequence (P33261 whole entry, looked up): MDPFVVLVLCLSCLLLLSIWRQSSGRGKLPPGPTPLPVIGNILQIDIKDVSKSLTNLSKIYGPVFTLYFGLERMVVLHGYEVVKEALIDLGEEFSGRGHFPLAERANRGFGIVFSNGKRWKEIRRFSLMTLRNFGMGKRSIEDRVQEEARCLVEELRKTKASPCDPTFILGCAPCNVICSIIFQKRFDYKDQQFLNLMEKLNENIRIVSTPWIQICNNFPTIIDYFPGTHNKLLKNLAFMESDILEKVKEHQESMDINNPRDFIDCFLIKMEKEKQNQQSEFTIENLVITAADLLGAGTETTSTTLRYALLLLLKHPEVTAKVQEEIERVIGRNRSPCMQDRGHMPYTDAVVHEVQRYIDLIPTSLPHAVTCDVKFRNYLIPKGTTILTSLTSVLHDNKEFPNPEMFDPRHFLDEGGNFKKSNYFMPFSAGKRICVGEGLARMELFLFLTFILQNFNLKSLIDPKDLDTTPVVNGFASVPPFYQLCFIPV
Caspase-3 (Homo sapiens), sequence (P42574 whole entry, looked up): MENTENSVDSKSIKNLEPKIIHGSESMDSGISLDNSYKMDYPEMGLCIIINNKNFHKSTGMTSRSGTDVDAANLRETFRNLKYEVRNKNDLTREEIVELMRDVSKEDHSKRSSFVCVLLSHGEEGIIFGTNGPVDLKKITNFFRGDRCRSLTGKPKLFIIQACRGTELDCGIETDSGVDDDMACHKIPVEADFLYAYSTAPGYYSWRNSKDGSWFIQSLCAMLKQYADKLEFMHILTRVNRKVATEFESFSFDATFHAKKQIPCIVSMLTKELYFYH
Apoptosis regulator Bcl-2 (Homo sapiens), sequence (P10415 whole entry, looked up): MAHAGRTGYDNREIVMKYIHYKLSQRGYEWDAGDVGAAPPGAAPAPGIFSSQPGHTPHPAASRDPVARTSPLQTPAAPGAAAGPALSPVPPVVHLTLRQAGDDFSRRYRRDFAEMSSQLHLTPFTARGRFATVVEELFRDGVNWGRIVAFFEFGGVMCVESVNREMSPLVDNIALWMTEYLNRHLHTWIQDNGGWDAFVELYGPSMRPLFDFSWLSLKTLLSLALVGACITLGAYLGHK
Cytochrome P450 3A4 (Homo sapiens), sequence (P08684 whole entry, looked up): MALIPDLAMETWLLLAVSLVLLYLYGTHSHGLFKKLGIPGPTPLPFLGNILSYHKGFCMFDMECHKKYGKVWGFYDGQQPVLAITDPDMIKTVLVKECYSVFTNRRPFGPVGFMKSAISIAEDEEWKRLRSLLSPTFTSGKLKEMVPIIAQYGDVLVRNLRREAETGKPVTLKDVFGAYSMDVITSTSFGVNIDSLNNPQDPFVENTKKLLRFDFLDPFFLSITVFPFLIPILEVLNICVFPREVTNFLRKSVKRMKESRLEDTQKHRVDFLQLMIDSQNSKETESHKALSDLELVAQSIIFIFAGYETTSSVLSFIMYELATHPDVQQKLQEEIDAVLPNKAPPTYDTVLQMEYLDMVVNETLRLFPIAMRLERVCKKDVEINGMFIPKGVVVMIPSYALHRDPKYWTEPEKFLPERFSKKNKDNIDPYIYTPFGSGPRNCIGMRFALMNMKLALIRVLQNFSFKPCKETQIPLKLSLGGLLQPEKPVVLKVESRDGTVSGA

CN(C)C(=S)SSC(=S)N(C)C
active: [11] 50 µM
inactive: all other assays above

CCNc1nc(Cl)nc(NCC)n1
active: [9] 50 µM | [11] 11.3 µM
inactive: all other assays above

COC(=O)N(OC)c1ccccc1COc1ccn(-c2ccc(Cl)cc2)n1
active: [2] 66.7 µM | [3] 77.8 µM | [4] 24.9 µM | [5] 3.56 µM | [6] 89.9 µM | [7] 75.3 µM | [8] 79.5 µM | [9] 12.4 µM | [10] 80.1 µM | [11] 78.1 µM | [12] 77.8 µM | [13] 77.9 µM | [14] 74.7 µM | [15] 34.1 µM | [17] 78.5 µM | [18] 60.9 µM
inactive: [1] | [16]

COC(=O)C(C)Oc1ccc(Oc2ccc(Cl)cc2Cl)cc1 (configuration not stated)
active: [4] 79.6 µM | [6] 50 µM | [12] 29.4 µM | [15] 50 µM | [16] 12.7 µM
inactive: all other assays above
